INS promoter inh: TRM-6 insulin promoter activity inhibition; inhibition, % at 2 µM; TRM-6 cells (human fetal islet line), insulin promoter-eGFP reporter, imaging; reporter expression induced with tamoxifen; AID 1273; 130,000 tested, 0.9% active;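 active = inhibition above the mean plus 3 SD, with well images judged a real hit on visual review, cut at about 60% in these data, passing the limit was not always enough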
p97 ATPase inh: human p97 ATPase inhibition; 220,000 tested, 0.42% active; recombinant p97 ATPase, Kinase-Glo ATP luminescence, 3 h; inhibition, % at 8 µM; AID 1481; in the data active = inhibition above about 15%
L major viab: reduces viability of Leishmania major promastigotes; resazurin fluorescence viability; inhibition, % at 10 µM; 200,000 tested, 9% active; AID 1063; in the data active = inhibition above about 50%;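 also: promastigotes grown with compound for 44 hours at 28 °C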
HCT116 PTEN-null: PTEN-deleted cell growth suppression; HCT116 PTEN-null viability, CellTiter-Glo, 60 h; stronger effect = lower value; AID 827; viability, % at 10 µM; 140,000 tested, 1.2% active;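 active = viability at or below a set limit, 4 SD under the median of all tested compounds, cut at about 3.7% in these data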;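 also: PTEN knockout HCT116 line with beta catenin targeted HCT116 as companion control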
bCat KO growth: beta-catenin-lacking colon tumor cell growth suppression; HCT116 beta-catenin knockout viability, CellTiter-Glo, 60 h; stronger effect = lower value; 140,000 tested, 1.5% active; viability, % at 10 µM; AID 818;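 active = viability at or under a set limit, the compound median less 4 SD, cut at about 6% in these data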
ROMK primary: modulates human ROMK potassium channel activity | B-score at 10 µM | P48048 | 130,000 tested, 2% active | AID 1918 | Tet-inducible ROMK, thallium flux fluorescence; actives lie on both sides;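 active = signal ratio slope over the read window, or its plate-corrected B-score, at least 3 SD from the plate mean, either direction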;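 also: B-score of the F/F0 ratio slope over 7 to 12 s after thallium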
Target sequence (P48048 whole entry, looked up): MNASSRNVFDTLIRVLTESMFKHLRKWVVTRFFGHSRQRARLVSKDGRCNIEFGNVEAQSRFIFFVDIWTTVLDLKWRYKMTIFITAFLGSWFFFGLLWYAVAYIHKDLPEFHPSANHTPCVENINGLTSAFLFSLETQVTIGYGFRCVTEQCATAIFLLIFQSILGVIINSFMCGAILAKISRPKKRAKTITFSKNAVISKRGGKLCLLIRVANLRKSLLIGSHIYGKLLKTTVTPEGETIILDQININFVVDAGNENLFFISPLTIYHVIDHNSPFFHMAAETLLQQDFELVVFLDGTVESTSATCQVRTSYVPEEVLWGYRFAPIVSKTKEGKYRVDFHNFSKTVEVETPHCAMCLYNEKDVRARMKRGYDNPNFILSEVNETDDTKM
Of the large screens only hits and unclear results are named; the others gave an inactive call. Shown are actives, neighbours in structure and some others; about 10% of the full set was active somewhere.

Cc1ccccc1NC(=S)N(CCCN1CCOCC1)Cc1ccccn1	L major viab 65
Oc1ccc2ccccc2c1/C=N/Nc1ccccc1	none (no result: INS promoter inh, ROMK primary)
Cc1ccc(NC(=O)C2CCN(c3cnccn3)CC2)cc1	L major viab 78 (no result: INS promoter inh, HCT116 PTEN-null, bCat KO growth)
CC1(C)CC2(CC(c3ccccc3)c3ccc(O)cc3O2)NC(=S)N1 (stereo unspecified)	none (no result: HCT116 PTEN-null, bCat KO growth)
O=C(OCc1nc2ccc(Cl)cc2n1CCO)c1ccccc1C(=O)c1ccccc1	L major viab 60
COc1cc([N+](=O)[O-])ccc1NC(=O)COC(=O)c1n[nH]c2ccccc12	L major viab 60
COc1ccc2cc(C3OCCO3)c(Cl)nc2c1	none (no result: INS promoter inh, HCT116 PTEN-null, bCat KO growth)
O=C(COC(=O)CCSc1ccccc1)Nc1cc(F)ccc1F	none (no result: INS promoter inh, HCT116 PTEN-null, bCat KO growth)
O=C(c1ccccc1)c1c[nH]c(C(=O)NNc2ccccc2)c1	L major viab 89 (no result: INS promoter inh, HCT116 PTEN-null, bCat KO growth)
CC(C)(C)OC(=O)N1CCCN(C(=O)Nc2cccc(Cl)c2)CC1	none (no result: INS promoter inh, L major viab, HCT116 PTEN-null, bCat KO growth, ROMK primary)
Cc1cccc(N(CC(=O)NCCSc2ccccn2)S(=O)(=O)c2ccccc2)c1	L major viab 57.1 (no result: ROMK primary)
Cc1ccc2nc(SC(C)C(=O)Nc3cccc([N+](=O)[O-])c3)[nH]c2c1 (stereo unspecified)	L major viab 56 (no result: ROMK primary)
COc1cc(NC(=O)c2ncn[nH]2)cc(OC)c1OC	none
Nc1cccnc1Sc1cc(Cl)cc(Cl)c1	INS promoter inh 90
CC(=O)c1ccc(NC(=S)NC(C)CCc2ccccc2)cc1 (stereo unspecified)	none (no result: INS promoter inh, HCT116 PTEN-null, bCat KO growth)
COc1ccc(C(=O)N/C(=C\c2cn(C)c3ccccc23)C(=O)OCC(C)C)cc1	none (no result: INS promoter inh, ROMK primary)
CCN(CC)C(=O)Cn1cc(S(=O)(=O)CC(=O)NC2CCCCC2)c2ccccc21	none (no result: HCT116 PTEN-null, bCat KO growth)
CCN1CCCC1Cn1cnc2c([nH]c3ccc(C)cc32)c1=O (stereo unspecified)	L major viab 52 (no result: INS promoter inh)
O=C(NC(=S)N1CCCc2ccccc21)c1ccc(Cl)cc1	L major viab 64
Nc1ncnc(Oc2ccccc2F)c1[N+](=O)[O-]	none (no result: INS promoter inh, HCT116 PTEN-null, bCat KO growth)
O=C1Nc2ccc(Cl)cc2/C1=C/C1CC=CCC1 (stereo unspecified)	L major viab 96
CCOC(=O)N1CCN(C(=O)CCSCCc2ccncc2)CC1	INS promoter inh 79
Fc1ccc(/C=N/Nc2ccccn2)cc1	L major viab 69.2
O=C(Nc1ccccc1)Nc1cc(OCC(F)(F)F)cc(OCC(F)(F)F)c1	L major viab 100, HCT116 PTEN-null 1.9, bCat KO growth 2.2 (no result: ROMK primary)
O=C(COC(=O)c1c2c(nc3ccccc13)/C(=C/c1ccco1)CC2)NC1CCCC1	L major viab 89.1
COc1ccc(NC(=O)CC2C(=O)N(c3cccc(C)c3)C(=O)N2C2CCCCC2)cc1 (stereo unspecified)	none (no result: ROMK primary)
O=C(O)C1CCC(Cn2c(SCc3cc(=O)n4cc(Cl)ccc4n3)nc3ccsc3c2=O)CC1 (stereo unspecified)	none (no result: HCT116 PTEN-null, bCat KO growth)
O=C(CO/N=C\c1ccccc1)Nc1ccccc1C(=O)N1CCOCC1	none (no result: INS promoter inh)
COc1cccc(CNCCc2c[nH]c3ccccc23)c1OCc1ccc(F)cc1	L major viab 100.4, HCT116 PTEN-null 1.2, bCat KO growth 1.4
O=C(N/N=C/c1cc([N+](=O)[O-])ccc1N1CCNCC1)c1ccc([N+](=O)[O-])cc1	L major viab 86, HCT116 PTEN-null 1.1, bCat KO growth 1.6 (no result: ROMK primary)
CCOC(=O)c1nn(-c2ccccc2)c2nnc(Cc3ccccc3)c(=O)n12	none
CCN(CC)S(=O)(=O)c1ccc(NC(=O)Nc2cccc(C(F)(F)F)c2)cc1	HCT116 PTEN-null 1.8, bCat KO growth 1.4
CSCCC(NS(=O)(=O)c1ccc(Cl)cc1)C(=O)OCC(=O)NC1CC1 (stereo unspecified)	none (no result: ROMK primary)
CC(C)c1ccc(NC(=O)CSc2n[nH]c(=O)n2-c2ccc3c(c2)OCCO3)cc1	none (no result: INS promoter inh, L major viab, HCT116 PTEN-null, bCat KO growth, ROMK primary)
O=C(NC(CO)Cc1ccc([N+](=O)[O-])cc1)C(Cl)Cl (stereo unspecified)	L major viab 63
CCOC(=O)c1ccc(NC(=O)c2ccccc2N(C)S(=O)(=O)c2ccccc2)cc1	none (no result: INS promoter inh, ROMK primary)
O=C(c1ccc(S(=O)(=O)NCc2ccco2)cc1)N1CCN(Cc2ccc3c(c2)OCO3)CC1	L major viab 88 (no result: HCT116 PTEN-null, bCat KO growth)
CN(C)C(=O)C[n+]1cccc(/C=N/O)c1	none
Cc1ccc(OC(=O)c2cccc(C(=O)Oc3ccc(C)cn3)n2)nc1	none (no result: INS promoter inh)
S=C(c1ccc(-c2cc(Cl)ccc2Cl)o1)N1CCOCC1	none (no result: INS promoter inh)
COCCNc1c(-c2cc3ccc(C)c(C)c3[nH]c2=O)nc2ccccn12	none (no result: INS promoter inh, HCT116 PTEN-null, bCat KO growth)
O=C(OCCCN=C1NS(=O)(=O)c2ccccc21)c1ccc([N+](=O)[O-])cc1	none (no result: HCT116 PTEN-null, bCat KO growth)
Cn1cnc(S(=O)(=O)Nc2ccc(OC(F)(F)F)cc2)c1	none (no result: INS promoter inh, HCT116 PTEN-null, bCat KO growth)
CCOC(=O)c1ccc(NC(=S)NN2CCOCC2)cc1	L major viab 53
CCCN1C(=O)C(Cc2nc3ccccc3c(=O)n2-c2ccccc2)c2ccccc21 (stereo unspecified)	L major viab 89
C/C(=N\NC(=O)c1c(Br)c(C)nn1C)c1ccc(NC(=O)C(C)Oc2ccc(Cl)cc2C)cc1 (stereo unspecified)	L major viab 98, HCT116 PTEN-null 1.4, bCat KO growth 0.9 (no result: INS promoter inh, ROMK primary)
O=C(COc1ccc2c(c1)CCC2)N1CCN(c2cccc(C(F)(F)F)c2)CC1	L major viab 65 (no result: ROMK primary)
Cc1cccc(OCCC(=O)Nc2c(C)n(C)n(-c3ccccc3)c2=O)c1	none
CCN1CCN(C(=O)c2ccc(COc3ccc(Cl)cc3)o2)CC1	L major viab 84 (no result: ROMK primary)
Fc1ccc(NC(=S)NC2CC3CCC(C2)N3Cc2ccco2)cc1 (stereo unspecified)	L major viab 82 (no result: INS promoter inh, HCT116 PTEN-null, bCat KO growth)
COc1ccc(C(=O)CC(=O)C(=O)NCCc2cccc(C)c2)cc1	L major viab 64
CN(c1ccccc1)S(=O)(=O)c1cccc(NC(=O)CSc2nncn2C)c1	L major viab 57.1
CCC(=O)N1CCc2cc(S(=O)(=O)NCCCN(CC)Cc3ccccc3)ccc21	L major viab 55
COc1ccc(CN(C(=O)Cc2c[nH]c3ccccc23)C(C(=O)NC2CCCCC2)c2ccc(C)o2)cc1 (stereo unspecified)	L major viab 68.7 (no result: ROMK primary)
O=C(NCc1cccnc1)c1cccc2c1C(=O)N(Cc1cccnc1)C2	none (no result: INS promoter inh)
COc1cc2c(cc1OC)C(C)N(C(=O)c1ccc(Br)o1)CC2 (stereo unspecified)	none (no result: ROMK primary)
Nc1ccccc1S(=O)(=O)C(F)F	none (no result: INS promoter inh, L major viab, HCT116 PTEN-null, bCat KO growth)
Cc1ccc(S(=O)(=O)N2CCOCC2)cc1NC(=O)COC(=O)c1ccc(OCc2c(C)noc2C)cc1	L major viab 75.5
CCC(=O)NC(c1cccc([N+](=O)[O-])c1)c1c(OC(C)=O)ccc2ccccc12 (stereo unspecified)	L major viab 80 (no result: ROMK primary)
O=C1N/C(=C/c2ccc(N3CCCC3)cc2)C(=O)N1c1ccccc1	L major viab 69
COc1ccc(C(=O)Nc2nc(C)cs2)cc1S(=O)(=O)N1CCCC1	none (no result: HCT116 PTEN-null, bCat KO growth)
Cc1ccc(-c2csc(NC(=O)CCCc3cccs3)n2)cc1	none (no result: INS promoter inh, ROMK primary)
COc1cccc(CN2CCCC(C(=O)c3ccc4c(c3)OCO4)C2)c1OC (stereo unspecified)	L major viab 90 (no result: HCT116 PTEN-null, bCat KO growth)
COc1cc(CN2CCCC(C(=O)c3ccc4c5c(cccc35)CC4)C2)cc(OC)c1O (stereo unspecified)	L major viab 99 (no result: INS promoter inh, HCT116 PTEN-null, bCat KO growth)

Source: PubChem (several laboratories)
